Results as given in PubChem BioAssay.
The source made the active and inactive calls.

Legend:
[1] = tested on: PRMT1 (protein arginine N-methyltransferase 1); assay: small molecules binding arginine methyltransferase PRMT1 – biochemical, small-molecule microarray, 635 nm fluorescence, primary screen (AID 1088); conditions: higher = more signal;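 note: binding of Prmt1 protein to compounds spotted on small-molecule microarray slides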
[2] = growth effects on S. cerevisiae YJM789 – YJM789 clinical isolate, OD600, 24 h, basal, primary screen (AID 1089); conditions: higher = more signal, called active from +8 up or from −8 down;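 note: growth of clinical yeast isolate S. cerevisiae YJM 789 seeded 1000 cells per well; test concentration not given here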
[3] = S. pombe growth modifiers, basal conditions – strain 972, OD600, 24 h, no modulator, primary screen (AID 1090);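 note: basal condition with compound alone and no growth modifier present; test concentration not given here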; conditions: S. pombe 972 growth, higher = more signal, called active from +8 up or from −8 down
[4] = budding yeast growth modifiers under rapamycin – strain BY4716, OD600, 96 h, primary screen (AID 1091); note: test concentration not given here; conditions: S. cerevisiae BY4716 + rapamycin, higher = more signal, called active from +8 up or from −8 down
[5] = molecular target: Torsin-1A-interacting protein 2 (Homo sapiens) (UniProt Q8NFQ8); assay: small molecules binding lysate-expressed LULL1 – cell lysate, human LULL1 lysate, 635/667 nm fluorescence, primary screen (AID 1092); conditions: small-molecule microarray, hLULL1 lysate binding, 635 nm fluorescence; higher = more signal;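 note: probe is lysate of COS7 cells overexpressing human LULL1; score merges per-feature 667 nm fluorescence with signal-to-noise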
[6] = optical density change of DRC41 E. coli – strain DRC41, OD650, 24 h, E. coli filamentation project, primary screen (AID 1093);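 note: MC1000 strain lacking acrAB efflux and sulA so SOS filamentation is blocked; test concentration not given here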; conditions: E. coli DRC41 growth, higher = more signal, called active from +8 up or from −8 down
[7] = probe aLefty2 binding to arrayed compounds – biochemical, biotinylated probe, 635/667 nm fluorescence, primary screen (AID 1094); conditions: small-molecule microarray, higher = more signal;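 note: score merges spot fluorescence near 667 nm with spot signal-to-noise ratio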
[8] = tested on: Noggin (protein binding on small-molecule microarray); assay: small molecules binding Noggin protein – biochemical, 635/667 nm fluorescence, primary screen (AID 1095); conditions: 635 nm fluorescence, higher = more signal;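 note: score merges 667 nm feature fluorescence with signal to noise over triplicate slides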
[9] = molecular target: Neurogenic locus notch homolog protein 3 (Homo sapiens) (UniProt Q9UM47); assay: small molecules binding NOTCH3 protein – biochemical, 635/667 nm fluorescence, primary screen (AID 1096); conditions: small-molecule microarray, 635 nm fluorescence, higher = more signal
[10] = probe aEGFR binding to arrayed compounds – biochemical, biotinylated probe, 635/667 nm fluorescence, primary screen (AID 1097); conditions: small-molecule microarray, higher = more signal;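 note: probe is a biotinylated anti-EGFR antibody binding compounds printed on slides; score combines fluorescence near 667 nm and signal to noise of each spot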

Neurogenic locus notch homolog protein 3 (Homo sapiens), sequence (Q9UM47 whole entry, looked up): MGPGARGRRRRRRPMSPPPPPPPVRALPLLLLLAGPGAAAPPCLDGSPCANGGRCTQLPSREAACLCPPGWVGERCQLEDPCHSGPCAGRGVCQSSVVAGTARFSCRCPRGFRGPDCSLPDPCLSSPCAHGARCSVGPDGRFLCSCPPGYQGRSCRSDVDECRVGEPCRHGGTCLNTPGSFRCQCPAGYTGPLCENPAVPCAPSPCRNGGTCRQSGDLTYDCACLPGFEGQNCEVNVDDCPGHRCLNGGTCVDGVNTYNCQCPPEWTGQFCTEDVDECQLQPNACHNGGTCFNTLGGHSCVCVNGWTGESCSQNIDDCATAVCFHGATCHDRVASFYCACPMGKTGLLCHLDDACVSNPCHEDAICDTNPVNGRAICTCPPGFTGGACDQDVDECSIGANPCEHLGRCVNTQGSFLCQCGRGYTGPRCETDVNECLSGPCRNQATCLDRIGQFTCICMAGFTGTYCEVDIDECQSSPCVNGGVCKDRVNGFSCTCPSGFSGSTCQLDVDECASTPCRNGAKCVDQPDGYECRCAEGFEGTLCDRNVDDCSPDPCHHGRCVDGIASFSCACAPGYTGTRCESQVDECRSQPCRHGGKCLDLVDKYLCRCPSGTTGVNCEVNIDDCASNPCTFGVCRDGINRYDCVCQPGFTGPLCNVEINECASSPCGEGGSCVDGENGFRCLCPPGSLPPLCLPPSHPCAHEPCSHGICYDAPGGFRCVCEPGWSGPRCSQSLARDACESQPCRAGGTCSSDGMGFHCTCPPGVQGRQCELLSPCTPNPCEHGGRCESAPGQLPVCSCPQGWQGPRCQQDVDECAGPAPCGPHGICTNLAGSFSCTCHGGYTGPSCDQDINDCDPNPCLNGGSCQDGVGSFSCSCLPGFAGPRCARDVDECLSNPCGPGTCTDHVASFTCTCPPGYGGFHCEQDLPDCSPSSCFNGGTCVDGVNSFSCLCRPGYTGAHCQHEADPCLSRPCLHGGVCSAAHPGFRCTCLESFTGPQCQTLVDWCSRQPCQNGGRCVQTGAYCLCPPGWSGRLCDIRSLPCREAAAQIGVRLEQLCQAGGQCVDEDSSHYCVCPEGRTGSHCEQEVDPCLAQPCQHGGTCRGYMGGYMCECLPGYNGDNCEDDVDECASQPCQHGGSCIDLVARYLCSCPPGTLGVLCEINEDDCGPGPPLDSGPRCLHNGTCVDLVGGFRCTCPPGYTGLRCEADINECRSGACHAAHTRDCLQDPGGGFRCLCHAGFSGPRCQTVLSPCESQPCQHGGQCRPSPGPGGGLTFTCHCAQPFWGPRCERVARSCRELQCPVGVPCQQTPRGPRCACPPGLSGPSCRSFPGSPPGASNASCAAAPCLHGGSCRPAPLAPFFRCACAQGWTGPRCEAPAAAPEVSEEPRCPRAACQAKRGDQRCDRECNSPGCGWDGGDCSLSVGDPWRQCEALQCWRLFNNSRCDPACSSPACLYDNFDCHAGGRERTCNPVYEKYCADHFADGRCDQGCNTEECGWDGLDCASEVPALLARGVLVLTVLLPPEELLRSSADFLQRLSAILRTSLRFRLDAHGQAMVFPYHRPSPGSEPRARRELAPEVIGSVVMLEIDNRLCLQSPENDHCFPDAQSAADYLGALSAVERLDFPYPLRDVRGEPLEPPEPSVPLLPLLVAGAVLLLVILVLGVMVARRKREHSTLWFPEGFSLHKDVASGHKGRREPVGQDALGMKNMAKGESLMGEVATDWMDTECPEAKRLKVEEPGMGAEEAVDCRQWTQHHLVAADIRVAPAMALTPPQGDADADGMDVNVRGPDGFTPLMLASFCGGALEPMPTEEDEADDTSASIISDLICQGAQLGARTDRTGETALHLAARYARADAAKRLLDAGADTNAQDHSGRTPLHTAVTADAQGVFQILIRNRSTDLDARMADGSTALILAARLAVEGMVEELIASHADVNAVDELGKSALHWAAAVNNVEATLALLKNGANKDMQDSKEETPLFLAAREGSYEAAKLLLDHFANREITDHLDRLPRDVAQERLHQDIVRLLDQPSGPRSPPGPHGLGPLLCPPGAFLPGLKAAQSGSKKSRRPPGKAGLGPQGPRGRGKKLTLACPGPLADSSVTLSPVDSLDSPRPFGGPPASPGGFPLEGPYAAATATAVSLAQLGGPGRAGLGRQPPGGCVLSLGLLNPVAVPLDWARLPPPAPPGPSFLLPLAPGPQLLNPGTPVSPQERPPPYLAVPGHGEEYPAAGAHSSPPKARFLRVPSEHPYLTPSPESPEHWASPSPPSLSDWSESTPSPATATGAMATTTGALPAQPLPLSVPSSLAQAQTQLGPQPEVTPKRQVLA
Torsin-1A-interacting protein 2 (Homo sapiens), sequence (Q8NFQ8 whole entry, looked up): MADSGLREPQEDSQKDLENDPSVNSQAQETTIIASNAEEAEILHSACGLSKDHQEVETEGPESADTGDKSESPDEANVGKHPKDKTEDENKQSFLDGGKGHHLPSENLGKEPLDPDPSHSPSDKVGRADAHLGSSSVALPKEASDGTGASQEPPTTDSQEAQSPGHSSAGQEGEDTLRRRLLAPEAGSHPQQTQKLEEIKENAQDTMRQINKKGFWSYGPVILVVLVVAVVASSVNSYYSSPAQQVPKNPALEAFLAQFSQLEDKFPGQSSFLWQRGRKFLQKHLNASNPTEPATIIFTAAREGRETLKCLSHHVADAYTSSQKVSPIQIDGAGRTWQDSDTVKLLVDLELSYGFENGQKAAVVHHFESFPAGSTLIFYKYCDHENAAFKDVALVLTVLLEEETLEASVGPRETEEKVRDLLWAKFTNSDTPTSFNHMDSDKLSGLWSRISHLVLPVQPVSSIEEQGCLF

| SMILES | composite z-score [1] | z-score [2] | z-score [3] | z-score [4] | composite z-score [5] | z-score [6] | composite z-score [7] | composite z-score [8] | composite z-score [9] | composite z-score [10] |
| --- | --- | --- | --- | --- | --- | --- | --- | --- | --- | --- |
| COCCOC(=O)N1C(=O)[C@@]2(c3ccccc31)[C@H](c1ccc(O)cc1)N1[C@H](c3ccccc3)[C@H](c3ccccc3)OC(=O)[C@H]1[C@@H]2C(=O)Nc1nc2ccccc2s1 | 1.31 | 1.35 (inactive) | 0.396 (inactive) | 1.75 (inactive) | 1.94 | 1.31 (inactive) | 0.201 | 0.734 | 1.09 | 0.0432 |
| [N-]=[N+]=NCc1ccccc1[C@@H]1OC(c2ccc(OCCCO)cc2)=N[C@]1(Cc1ccccc1)C(=O)NCC(O)CO (stereo not given in full) | 1.25 | -0.427 (inactive) | 0.0493 (inactive) | -0.659 (inactive) | 3.44 | 0.123 (inactive) | 0.414 | 0.238 | -0.27 | 0.411 |
| O=C1[C@@]23C=C(Br)[C@H](C[C@@H]2CCOC3)[C@@]12CO2 | -0.414 | 0.24 (inactive) | -2.31 (inactive) | -0.582 (inactive) | 0.102 | -0.0015 (inactive) | -0.217 | 0.721 | 0.372 | 0.0372 |
| C=C(CCCC)/C(=C/C[C@@H](OC(C)=O)c1ccc(OCCO)cc1)c1cnc2ccccc2c1 | 1.56 | 0.273 (inactive) | -1.44 (inactive) | -0.245 (inactive) | 2.01 | 0.796 (inactive) | -0.132 | 0.542 | 0.857 | 0.0507 |
| COCCOC(=O)N1C(=O)[C@@]2(c3cc(C#CCNC(N)=O)ccc31)[C@H](C(=O)N1CCN(c3ncccn3)CC1)[C@H]1C(=O)O[C@H](c3ccccc3)[C@H](c3ccccc3)N1[C@@H]2c1ccc(OCCO)cc1 | 1.57 | 1.51 (inactive) | 0.383 (inactive) | 4.36 (inactive) | 2.34 | -0.351 (inactive) | 0.0158 | 0.707 | 1.1 | -0.0271 |
| CCOC(=O)C1=CC[C@@H](c2ccccc2)N(S(=O)(=O)c2ccc(C)cc2)[C@H]1c1ccccc1C | 0.473 | -0.602 (inactive) | 0.903 (inactive) | -0.3 (inactive) | 1.97 | -0.3 (inactive) | 0.066 | 0.72 | 0.913 | -0.0675 |
| COc1cc2c(cc1OC)CN(C(=O)[C@H]1[C@@H]3C(=O)O[C@@H](c4ccccc4)[C@@H](c4ccccc4)N3[C@@H](c3ccc(O)cc3)[C@]13C(=O)Nc1ccccc13)CC2 | 1.27 | 1.16 (inactive) | 0.536 (inactive) | 1.74 (inactive) | 2.32 | -0.204 (inactive) | -0.139 | 0.0366 | 0.518 | -0.191 |
| CN(C)CCCCCCNC(=O)[C@@H]1C[C@@H]2C(=O)N[C@@H](Cc3ccccc3)C(=O)N2[C@@H]1c1ccc(O)cc1 | 1.53 | -0.18 (inactive) | -0.899 (inactive) | 0.0891 (inactive) | 2.84 | -0.13 (inactive) | 0.195 | 1.8 | 1.09 | 0.246 |
| Cc1ccc(S[C@]2(C(=O)NCCCN(C)C)CC(=O)N(Cc3cc(C(F)(F)F)cc(C(F)(F)F)c3)[C@@H]2c2ccc(CO)cc2)cc1 | 0.383 | -1.15 (inactive) | -0.79 (inactive) | -0.497 (inactive) | 0.923 | -0.356 (inactive) | -0.0478 | -0.768 | -1.5 | -0.113 |
| Cc1ccc(S[C@]2(C(=O)NC3CC3)CC(=O)N(Cc3ccccc3)[C@@H]2c2ccc(CO)cc2I)cc1 | 1.23 | 0.0136 (inactive) | -3.59 (inactive) | 0.0377 (inactive) | 2.35 | 0.45 (inactive) | -0.012 | -0.809 | -0.738 | -0.286 |
| CCOC(=O)C[C@H]1[C@H](OC(=O)c2cc3ccccc3oc2=O)[C@@H](NC(=O)c2ccccc2)c2cc(OCCCO)ccc2N1C(=O)c1ccc2ccccc2n1 | 0.258 | 0.157 (inactive) | -0.12 (inactive) | 0.0284 (inactive) | 0.852 | 0.368 (inactive) | -0.193 | 0.918 | 0.662 | -0.0828 |
| CC(C)C(=C=CC[C@@H](O)c1ccc(OCCO)cc1)C[C@@H](O)COCc1ccccc1 | 1.54 | -1.06 (inactive) | -1.09 (inactive) | -0.418 (inactive) | 1.93 | 1.14 (inactive) | -0.192 | 1.65 | 0.652 | -0.135 |
